Source: PubChem BioAssay (NCI)
Compounds without any hit were thinned out: in the full panel of roughly 83,000, 20% have a hit.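 Values shown are percent growth following 48 h exposure of cells in 96-well plates to a single concentration of compound; below 10 was considered active.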 Activity calls are given as the source filed them.

How the values were obtained:
Assay in all cases: NCI-60 one-dose screen, 48 h (100 = growth as untreated, 0 = no growth, -100 = all killed)
Conditions in all cases: 10 µM
NCI-H23 lung = tested on: NCI-H23 lung
NCI-H226 lung = tested on: NCI-H226 lung
NCI-H322M lung = tested on: NCI-H322M lung
HOP-62 NSCLC = tested on: HOP-62 NSCLC
NCI-H460 lung = tested on: NCI-H460 lung
NCI-H522 lung = tested on: NCI-H522 lung
A549/ATCC NSCLC = tested on: A549/ATCC NSCLC
786-0 renal = tested on: 786-0 renal
COLO 205 colon = tested on: COLO 205 colon
DU-145 prostate = tested on: DU-145 prostate

Measured: growth

Cc1ccc(Nc2cc(C)nc(NCCCNc3ccnc4cc(Cl)ccc34)n2)cc1
active: NCI-H322M lung -31.8% | HOP-62 NSCLC -12.4% | NCI-H460 lung -45.4% | NCI-H522 lung -83.5% | A549/ATCC NSCLC -69.3% | 786-0 renal -100% | COLO 205 colon -88.2% | DU-145 prostate -17.8%
inactive: NCI-H23 lung 17.6% | NCI-H226 lung 48.5%

FC(F)(F)c1ccc(-c2cnc(Cl)nc2N2CCC3(CC2)OCCO3)cc1
inactive: NCI-H23 lung 94.9% | NCI-H226 lung 94.4% | NCI-H322M lung 91.7% | HOP-62 NSCLC 97.2% | NCI-H460 lung 100% | NCI-H522 lung 63.2% | A549/ATCC NSCLC 90.2% | 786-0 renal 95.5% | COLO 205 colon 93.2% | DU-145 prostate 95.5%

COc1cc(-c2nn3c(/C=C4/C(=O)Nc5ccccc54)c(-c4ccc(C)cc4)nc3s2)cc(OC)c1OC
inactive: NCI-H23 lung 51.2% | NCI-H226 lung 96.4% | NCI-H322M lung 73.5% | HOP-62 NSCLC 79.5% | NCI-H460 lung 29% | NCI-H522 lung 58% | A549/ATCC NSCLC 29.8% | 786-0 renal 70.9% | COLO 205 colon 68.5% | DU-145 prostate 14%

N#CC1=C(Nc2ccccc2Cl)SC(c2ccccc2O)NC1=O (stereo not given)
inactive: NCI-H23 lung 112% | NCI-H226 lung 120% | NCI-H322M lung 114% | HOP-62 NSCLC 115% | NCI-H460 lung 121% | A549/ATCC NSCLC 56.4% | 786-0 renal 114% | COLO 205 colon 121% | DU-145 prostate 117%
active: NCI-H522 lung 1.13%

COc1cc(/C=C2\CCCC3=C2N=C2SC=NN2C3c2cc(OC)c(OC)c(OC)c2)cc(OC)c1OC (stereo not given)
inactive: NCI-H23 lung 28.9% | NCI-H226 lung 13.6% | NCI-H322M lung 28.4% | HOP-62 NSCLC 11.8% | NCI-H522 lung 46.5% | A549/ATCC NSCLC 13.1% | 786-0 renal 32% | COLO 205 colon 25.7%
active: NCI-H460 lung 1.24% | DU-145 prostate 8.36%

Nc1nc(N)c2c(ccc3nccc32)[nH]1
active: A549/ATCC NSCLC 2.16%
inactive: NCI-H23 lung 50% | NCI-H226 lung 123% | NCI-H322M lung 61% | HOP-62 NSCLC 74.8% | NCI-H460 lung 20% | NCI-H522 lung 37.9% | 786-0 renal 35.8% | COLO 205 colon 71.4% | DU-145 prostate 62.2%

Cn1c([N+](=O)[O-])cnc1/C=C1\Oc2ccc(Cl)cc2C1=O
inactive: NCI-H322M lung 11.4%
active: NCI-H23 lung -12.7% | NCI-H226 lung -27.2% | HOP-62 NSCLC -17.2% | NCI-H460 lung -44.3% | NCI-H522 lung -50.3% | A549/ATCC NSCLC -40.9% | 786-0 renal -23.2% | COLO 205 colon -41.6% | DU-145 prostate -17.1%

Cc1cc(Nc2ccc(Cl)cc2)nc(NCCCNc2ccnc3cc(Cl)ccc23)n1
inactive: NCI-H23 lung 51.2% | NCI-H226 lung 102%
active: NCI-H322M lung -0.971% | HOP-62 NSCLC -22.6% | NCI-H460 lung -44.9% | NCI-H522 lung -78.8% | A549/ATCC NSCLC -55.2% | 786-0 renal -98.7% | COLO 205 colon -91.1% | DU-145 prostate 1.28%

Cc1cccc(Cl)c1NC(=O)c1ccc2nc(NC(=O)NC3CCN(C)CC3)sc2c1
inactive: NCI-H23 lung 82.3% | NCI-H226 lung 121% | NCI-H322M lung 95.5% | HOP-62 NSCLC 63.1% | NCI-H460 lung 114% | NCI-H522 lung 83.5% | A549/ATCC NSCLC 91.5% | 786-0 renal 91.2% | COLO 205 colon 37.4% | DU-145 prostate 103%

CCCCCCN(CCCCCC)CC(O)c1ccc2c3c(cccc13)CC2 (stereo not given)
inactive: NCI-H23 lung 30.5% | NCI-H226 lung 69.9% | NCI-H322M lung 65.9% | HOP-62 NSCLC 85.2% | NCI-H460 lung 42.6% | NCI-H522 lung 30.1% | A549/ATCC NSCLC 64.1% | 786-0 renal 43.1% | COLO 205 colon 64.1% | DU-145 prostate 76.4%

COc1ccc2c(c1)sc1nc(-c3ccccc3)c(-c3ccc(O)c(OC)c3)n12
inactive: NCI-H23 lung 88.2% | NCI-H226 lung 94.1% | NCI-H322M lung 89.7% | HOP-62 NSCLC 79.1% | NCI-H460 lung 69.8% | NCI-H522 lung 76.4% | A549/ATCC NSCLC 64.2% | 786-0 renal 84.9% | COLO 205 colon 71.4% | DU-145 prostate 107%

N=C(N)c1ccc(-c2ccc(-c3cccs3)s2)s1
active: NCI-H322M lung -29.8% | HOP-62 NSCLC -67.4% | NCI-H460 lung -82.2% | NCI-H522 lung -69.5% | A549/ATCC NSCLC -63.2% | 786-0 renal -88.6% | COLO 205 colon -93.8% | DU-145 prostate -91.6%
inactive: NCI-H23 lung 51.8% | NCI-H226 lung 74.2%

O=C1/C(=C/c2ccc([N+](=O)[O-])s2)Oc2ccccc21
active: NCI-H23 lung -37% | NCI-H226 lung -0.59% | NCI-H322M lung -21.5% | HOP-62 NSCLC 3.77% | NCI-H460 lung -27.7% | NCI-H522 lung -68.8% | A549/ATCC NSCLC -22.2% | 786-0 renal -37% | COLO 205 colon -69.2% | DU-145 prostate 4.99%

O=C1OCC2=C1C(c1cccc(Cl)c1)c1cc3c(cc1N2CCO)OCO3 (stereo not given)
active: NCI-H460 lung 7.53% | NCI-H522 lung -19.7% | COLO 205 colon -6.41%
inactive: NCI-H23 lung 31.7% | NCI-H226 lung 23.4% | NCI-H322M lung 42.8% | HOP-62 NSCLC 31.4% | A549/ATCC NSCLC 27.6% | 786-0 renal 35.7% | DU-145 prostate 11%

O=C(Nc1nc2ccc(F)cc2s1)c1cc(-c2ccc(F)cc2)n2nc(-c3ccccc3)cc2n1
inactive: NCI-H23 lung 79.7% | NCI-H226 lung 105% | NCI-H322M lung 111% | HOP-62 NSCLC 64.1% | NCI-H460 lung 59.5% | NCI-H522 lung 98.9% | A549/ATCC NSCLC 92.1% | 786-0 renal 101% | COLO 205 colon 96.4% | DU-145 prostate 87%

O=C1/C(=C\c2ccc(F)cc2)CN(C(=O)c2ccccc2)C/C1=C\c1ccc(F)cc1
active: NCI-H522 lung -8.75%
inactive: NCI-H23 lung 61.8% | NCI-H226 lung 36.6% | NCI-H322M lung 73.6% | HOP-62 NSCLC 53.3% | NCI-H460 lung 58% | A549/ATCC NSCLC 49.2% | 786-0 renal 33.6% | COLO 205 colon 50.9% | DU-145 prostate 31.7%

Cc1cccc(NC2=C(C#N)C(=O)NC3(CCCC3)S2)c1
inactive: NCI-H23 lung 100% | NCI-H226 lung 96.5% | NCI-H322M lung 112% | HOP-62 NSCLC 98.7% | NCI-H460 lung 107% | NCI-H522 lung 15.8% | A549/ATCC NSCLC 30.2% | 786-0 renal 103% | COLO 205 colon 127% | DU-145 prostate 117%

CN1CCC(CNc2cc(C3(C(=O)Nc4cc(C(=O)Nc5ccc(Cl)c(C(F)(F)F)c5)ccc4F)CC3)ncn2)CC1
inactive: NCI-H23 lung 44% | NCI-H226 lung 72.5% | NCI-H322M lung 39.4% | NCI-H522 lung 46.6% | A549/ATCC NSCLC 13.4% | DU-145 prostate 40.5%
active: HOP-62 NSCLC -47.2% | NCI-H460 lung 3.98% | 786-0 renal -38.4% | COLO 205 colon -67.3%

Cc1nc2ccccc2c(N)c1-c1cc(C)c2c(C)nc3ccccc3c2n1
inactive: NCI-H23 lung 44.8% | NCI-H226 lung 98.8% | NCI-H322M lung 10.7% | HOP-62 NSCLC 58.4% | NCI-H522 lung 68.6%
active: NCI-H460 lung -75.8% | A549/ATCC NSCLC -75.4% | 786-0 renal -89.2% | COLO 205 colon -91% | DU-145 prostate -82.4%

CCCC1(CC(=O)O)OCCc2c1[nH]c1ccccc21 (stereo not given)
inactive: NCI-H23 lung 93.4% | NCI-H226 lung 98.4% | NCI-H322M lung 109% | HOP-62 NSCLC 107% | NCI-H460 lung 109% | NCI-H522 lung 37.2% | A549/ATCC NSCLC 99.3% | 786-0 renal 103% | COLO 205 colon 229% | DU-145 prostate 114%

COc1ccc(-c2nc3ncccn3c2-c2nnc(-c3ccc(F)cc3)o2)cc1
inactive: NCI-H23 lung 98.2% | NCI-H226 lung 96.7% | NCI-H322M lung 101% | HOP-62 NSCLC 106% | NCI-H460 lung 101% | NCI-H522 lung 106% | A549/ATCC NSCLC 104% | 786-0 renal 101% | COLO 205 colon 113% | DU-145 prostate 106%

CC(=O)n1c(-c2ccc(Cl)c(Cl)c2)cn(-c2ccc(Cl)cc2)c1=O
active: HOP-62 NSCLC -29.1% | NCI-H460 lung 3.52% | A549/ATCC NSCLC -10.1% | 786-0 renal 2.32% | COLO 205 colon -19.2% | DU-145 prostate 0.358%
inactive: NCI-H23 lung 27.5% | NCI-H226 lung 76.2% | NCI-H322M lung 69% | NCI-H522 lung 36.7%

CC(C)C[C@H](NC(=O)[C@H](Cc1cccc2ccccc12)NS(=O)(=O)c1cccc2cccnc12)B(O)O
active: NCI-H23 lung -52.9% | NCI-H226 lung -66.6% | NCI-H322M lung -9.95% | HOP-62 NSCLC -72.3% | NCI-H460 lung -53.2% | NCI-H522 lung -56.4% | A549/ATCC NSCLC 5.39% | 786-0 renal -19.4% | COLO 205 colon -36.5% | DU-145 prostate -20.7%

Cc1cc(N(CCCNc2ccnc3cc(Cl)ccc23)Cc2cccs2)nc(Cl)n1
active: COLO 205 colon -37.9%
inactive: NCI-H23 lung 25.3% | NCI-H226 lung 52.5% | NCI-H322M lung 72.9% | HOP-62 NSCLC 41.1% | NCI-H460 lung 35.3% | NCI-H522 lung 35.6% | A549/ATCC NSCLC 51.9% | 786-0 renal 48.2% | DU-145 prostate 50.2%

Clc1ccc(Sc2nc(NC3CC3)nc(Sc3ccc(Cl)cc3)n2)cc1
inactive: NCI-H23 lung 81% | NCI-H226 lung 83.4% | NCI-H322M lung 86.7% | HOP-62 NSCLC 102% | NCI-H460 lung 89.3% | NCI-H522 lung 59.1% | A549/ATCC NSCLC 80.9% | 786-0 renal 87.5% | COLO 205 colon 74% | DU-145 prostate 92.8%

CCOC(=O)c1ccoc1
inactive: NCI-H23 lung 103% | NCI-H226 lung 101% | NCI-H322M lung 85.1% | HOP-62 NSCLC 97.8% | NCI-H460 lung 101% | NCI-H522 lung 91.1% | A549/ATCC NSCLC 96.9% | 786-0 renal 99.1% | COLO 205 colon 101% | DU-145 prostate 109%

CN(C)C=Nc1cc(Cl)ccc1Cl
inactive: NCI-H23 lung 101% | NCI-H226 lung 96.3% | NCI-H322M lung 104% | HOP-62 NSCLC 99.9% | NCI-H460 lung 116% | NCI-H522 lung 97.2% | A549/ATCC NSCLC 92.1% | 786-0 renal 111% | COLO 205 colon 109% | DU-145 prostate 117%
